Screens from PubChem.
Only some compounds are listed: those with a hit (about 10% of all), similar ones and a draw of the others.
MCF10A rerep – inducers of DNA re-replication in MCF 10A breast cells; MCF 10A DNA re-replication, Hoechst nuclear intensity, 48 h; Potency, µM (top dose mostly 46.1 µM), for the others: at the top dose activity, positive = re-replication, most hits filed as activators; 350,000 tested, 2.9% active; further: % of control where 0% means no effect; nearly all actives have a fitted effect of over 50% in size
SW480 rerep – DNA re-replication induction in SW480 cells | SW480 DNA re-replication, Hoechst DNA content imaging, 48 h | Potency, µM (doses to about 46.1 µM), for the others: at the highest dose re-replication activation, actives largely listed as activators | 340,000 tested, 1.8% active; further: % of control where 0% means no effect; nearly all actives have a fitted effect of over 55% in size
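Image-based DNA-content assay: after two days of treatment, nuclei were labelled with the DNA dye Hoechst and imaged, and hits were compounds raising the count of nuclei showing high fluorescence intensity.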
RORg inh – inhibitors of mouse ROR gamma transcriptional activity; P51450; Drosophila S2 Gal4-RORgamma UAS-luciferase reporter, 20 h; Potency, µM (doses to about 53.6 µM), inactives show top-dose activity change, negative = inhibition, actives largely listed as inhibitors; 310,000 tested, 5.4% active; AID 2551; further: on the % scale 0 is the no-effect control and ±100 the full control effect; nearly all actives have a fitted effect of over 60% in size
Target sequence (P51450 whole entry, looked up, the tested form may be a part): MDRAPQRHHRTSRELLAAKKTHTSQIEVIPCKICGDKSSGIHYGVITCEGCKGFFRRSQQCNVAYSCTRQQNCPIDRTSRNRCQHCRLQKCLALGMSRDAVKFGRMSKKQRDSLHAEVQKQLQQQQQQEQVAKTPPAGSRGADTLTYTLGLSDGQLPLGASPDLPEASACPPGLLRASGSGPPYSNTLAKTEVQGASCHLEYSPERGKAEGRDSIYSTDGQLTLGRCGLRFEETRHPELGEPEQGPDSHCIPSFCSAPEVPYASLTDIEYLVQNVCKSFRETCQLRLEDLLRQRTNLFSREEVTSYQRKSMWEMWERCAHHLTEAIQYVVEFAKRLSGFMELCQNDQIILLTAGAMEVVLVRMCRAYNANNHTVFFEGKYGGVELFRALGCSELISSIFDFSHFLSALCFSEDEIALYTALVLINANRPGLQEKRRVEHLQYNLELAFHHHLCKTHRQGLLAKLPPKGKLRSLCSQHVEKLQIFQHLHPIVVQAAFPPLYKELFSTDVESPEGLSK
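In this cell-based reporter format, copper sulfate (700 uM final) drives Gal4–ROR gamma fusion expression from a metallothionein promoter in Drosophila Schneider cells; compounds preincubated 1 hr, reporter read after 20 hr at ambient temperature.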
KB-3-1 cytotox – kills parental KB-3-1 adenocarcinoma cells; KB-3-1 viability, CellTiter-Glo ATP luminescence, 72 h; Potency, µM (series often up to 46.1 µM), actives largely listed as cytotoxic; 400,000 tested, 1.4% active; further: on the % scale 0 is the no-effect control and ±100 the full control effect; nearly all actives have a fitted effect of over 60% in size
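Screening of KB-3-1 cells (DMEM, 10% FBS, phenol-red free) ran from lowest to highest compound concentration; after 72 h at 37 °C viability was read luminescently and curves fitted.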
Gal4-VP16 FLuc – counter-screen for ROR gamma inhibitors: Gal4-VP16 reporter; Drosophila S2 Gal4-VP16 UAS-luciferase, luminescence, 20 h; Potency, µM (doses to about 53.6 µM), inactives show at the top dose activity, negative = inhibition, most hits filed as inhibitors; 310,000 tested, 3.5% active;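 further: Gal4-VP16 expression switched on by copper sulfate through the metallothionein promoter; on the % scale 0 is the no-effect control and ±100 the full control effect; nearly all actives have a fitted effect of over 50% in size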
KB-V1 cytotox – KB-V1 MDR subline cytotoxicity; AID 1347076; KB-V1 MDR cells viability, CellTiter-Glo, 72 h; Potency, µM (titrated, usually from 46.1 µM), most hits filed as cytotoxic; 400,000 tested, 3.4% active; further: on the % scale 0 is the no-effect control and ±100 the full control effect; nearly all actives have a fitted effect of over 60% in size
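Following 72 h at 37 degrees C with compound, KB-V1 cell viability was read by CellTiter-Glo luminescence, medium being phenol-red-free DMEM plus 10% FBS; concentration-response parameters came from normalized, curve-fitted qHTS data.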
The depositor's hits bear a star. The call rests on the fitted dose curve; in most records, active means well fitted curve in the direction sought with a large enough effect; inconclusive means small, poorly fitted or top-dose-only effect, or another doubt; inactive means no such curve, though single readings can be large; an effect the other way counts as inactive or inconclusive. Potency means the concentration at half of the fitted maximal effect.

O=C(Cc1ccccc1[N+](=O)[O-])N1CCN(c2ccc(F)cc2)CC1 was read as MCF10A rerep 8.6%, SW480 rerep 11.6µM*, RORg inh 15.4%, KB-3-1 cytotox inactive, Gal4-VP16 FLuc 10.3% and KB-V1 cytotox inconclusive.
Screening O=C(Nc1ccccc1C(=O)N1CCCC1)c1ccc(Cl)cc1Cl returned MCF10A rerep 2.7%, SW480 rerep 0.6%, RORg inh -12.2%, KB-3-1 cytotox inactive, Gal4-VP16 FLuc 0.9% and KB-V1 cytotox inactive.
Cc1ccc2oc3c(c(=O)c2c1)C(c1cccc(Br)c1)N(Cc1ccco1)C3=O (stereo not given) was read as MCF10A rerep inconclusive, SW480 rerep inconclusive, RORg inh 9.4%, KB-3-1 cytotox inactive, Gal4-VP16 FLuc -5.4% and KB-V1 cytotox inactive.
CCOc1ccc(-c2nc(CSCC(=O)NCCCN3CCCC3=O)c(C)o2)cc1 was read as MCF10A rerep -0.6%, SW480 rerep inconclusive, RORg inh -28.5%, KB-3-1 cytotox inactive, Gal4-VP16 FLuc -15.4% and KB-V1 cytotox inactive.
For O=C(Nc1ncccn1)c1ccc([N+](=O)[O-])cc1[N+](=O)[O-] the results were MCF10A rerep -1.1%, SW480 rerep -15.1%, KB-3-1 cytotox inactive and KB-V1 cytotox inactive.
For CCOc1ccccc1NC(=O)CCN(c1ccc(C)cc1)S(=O)(=O)c1ccccc1 the results were MCF10A rerep 6.2%, SW480 rerep -1.3%, RORg inh -2.0%, KB-3-1 cytotox inconclusive, Gal4-VP16 FLuc -3.7% and KB-V1 cytotox 2.59µM*.
For CC(=O)Nc1ccc(S(=O)(=O)NC2(C(F)(F)F)NC(=O)N(CCc3ccc(F)cc3)C2=O)cc1 (stereo not given) the results were KB-3-1 cytotox inactive and KB-V1 cytotox inactive.
For O=c1[nH]c(/C=C/c2ccc(OC(F)F)cc2)nc2c1cnn2-c1ccccc1 the results were MCF10A rerep 14.6µM*, SW480 rerep 9.2µM*, RORg inh -11.4%, KB-3-1 cytotox inactive, Gal4-VP16 FLuc -5.6% and KB-V1 cytotox inactive.
For O=C(O)COc1ccccc1/C=N/n1c(C2CCCCC2)n[nH]c1=S the results were MCF10A rerep 0.5%, SW480 rerep -15.3%, RORg inh -30.7%, KB-3-1 cytotox inactive, Gal4-VP16 FLuc -7.6% and KB-V1 cytotox inactive.
Screening CC(C)(C)n1ncc2c(=O)n(CC(=O)OCc3ccccc3)cnc21 returned MCF10A rerep 10.0%, SW480 rerep -8.0%, RORg inh 8.91µM*, KB-3-1 cytotox inactive, Gal4-VP16 FLuc 1.58µM* and KB-V1 cytotox inactive.
For O=C(c1ccc(-c2ccccc2)cc1)c1ccccc1C(=O)N1CCOCC1 the results were MCF10A rerep 6.5%, SW480 rerep -19.7%, RORg inh -9.9%, KB-3-1 cytotox inactive, Gal4-VP16 FLuc -1.9% and KB-V1 cytotox 20.6µM*.
For O=C1NC2c3c(I)sc(I)c3C(=O)C2O1 (stereo not given) the results were MCF10A rerep 13µM*, SW480 rerep 16.4µM*, KB-3-1 cytotox inconclusive and KB-V1 cytotox inactive.
For CCOC(=O)C1OC1c1ccccc1 (stereo not given) the results were RORg inh -12.9% and Gal4-VP16 FLuc -10.1%.
Screening Cc1cc(C)nc(-n2nc(C)cc2NC(=O)CNC(C)c2ccccc2)n1 (stereo not given) returned MCF10A rerep -1.7%, SW480 rerep 3.8%, RORg inh 1.58µM*, KB-3-1 cytotox inactive, Gal4-VP16 FLuc -26.6% and KB-V1 cytotox inconclusive.
`COc1ccc2c(c1)c1c(c(=O)n(Cc3ccccc3)c(=O)n1CC(=O)NCc1ccc(C)cc1)n2C` gave KB-3-1 cytotox inactive and KB-V1 cytotox inactive.
Cc1cc(-c2nc3cccnc3s2)ccc1NS(=O)(=O)c1ccc2c(c1)OCCO2 was read as MCF10A rerep 5.17µM*, SW480 rerep inconclusive, RORg inh 33.2%, KB-3-1 cytotox inactive, Gal4-VP16 FLuc 4.7% and KB-V1 cytotox inactive.
For Cc1nn2c(NCc3ccccn3)cc(C(C)(C)C)nc2c1-c1ccccc1 the results were MCF10A rerep 2.59µM*, SW480 rerep 2.91µM*, RORg inh 0.251µM*, KB-3-1 cytotox inconclusive, Gal4-VP16 FLuc 2.24µM* and KB-V1 cytotox inactive.
`COCCCNC(=S)NNC(=O)C1CC1c1ccc(C(C)(C)C)cc1` (stereo not given) gave MCF10A rerep -0.7%, SW480 rerep 0.3%, RORg inh 4.47µM*, KB-3-1 cytotox inconclusive, Gal4-VP16 FLuc -13.0% and KB-V1 cytotox inactive.
CCOc1ccccc1N1CC(C(=O)N(CC)CC(=O)Nc2ccc3c(c2)OCCO3)CC1=O (stereo not given) was read as MCF10A rerep 1.6%, SW480 rerep 2.31µM*, KB-3-1 cytotox inactive and KB-V1 cytotox inactive.
For COc1ccc(NC(=O)COc2ccc(S(=O)(=O)NC3CCCCC3)cc2)c(OC)c1 the results were KB-3-1 cytotox inactive and KB-V1 cytotox inactive.
CCCCNC(=O)c1cnc2c(-c3ccc(OCC)c(OCC)c3)c(C)nn2c1-c1ccccc1 was read as KB-3-1 cytotox inactive and KB-V1 cytotox inactive.
Screening O=C(NCCO)c1cccc(-c2cnc3cccnn23)c1 returned KB-3-1 cytotox inactive and KB-V1 cytotox inactive.
`O=C(Nc1nc2ccc(F)cc2s1)C1CCN(S(=O)(=O)c2cc([N+](=O)[O-])ccc2Cl)CC1` gave MCF10A rerep inconclusive, SW480 rerep inconclusive, RORg inh inconclusive, KB-3-1 cytotox 14.6µM*, Gal4-VP16 FLuc 5.01µM* and KB-V1 cytotox 14.6µM*.
`O=C1c2cccc3cccc(c23)C(=O)N1c1cccnc1` gave MCF10A rerep 18.4µM*, SW480 rerep 2.6%, RORg inh -26.2%, KB-3-1 cytotox inactive, Gal4-VP16 FLuc 3.1% and KB-V1 cytotox inactive.
COc1ccccc1CNC(=O)c1ccc(N2Cc3cccc(OC)c3Oc3ncccc32)s1 was read as KB-3-1 cytotox inactive and KB-V1 cytotox inactive.
For COc1ccc(NC(=O)c2cnc(N3CCCCC3)c3ccccc23)cc1Cl the results were KB-3-1 cytotox inactive and KB-V1 cytotox inactive.
Screening O=c1c2c([nH]n1-c1ccccc1)C[C@@H](C1CCCCC1)O[C@H]2c1ccc(F)cc1 returned KB-3-1 cytotox inactive and KB-V1 cytotox inactive.
Screening O=C(c1ccc(Cl)cc1)c1oc2ccccc2c1CS(=O)c1ccc(Cl)cc1 (stereo not given) returned MCF10A rerep 20.1%, SW480 rerep -1.7%, RORg inh 31.4%, KB-3-1 cytotox inactive, Gal4-VP16 FLuc -5.1% and KB-V1 cytotox 20.6µM*.
